From PubChem BioAssay AID2685 (National Center for Advancing Translational Sciences (NCATS), 2010)
Out of some 320,000 compounds screened, about 2,100 (0.66%) were called active. About 53% were inconclusive and are not listed. Calls follow the shape of the dose curve; as a rule, active = well fitted inhibition curve with a large enough effect in the signal ratio, with a control signal flat (not every such curve was filed as active); inconclusive = small, poorly fitted or top-dose-only effect, or effect the other way, or a change in a side signal; inactive = flat fitted curve, though single readings scatter; the % refers to the signal ratio. For the sample, actives were picked, then their nearest neighbours and some compounds at random.

Assay: qHTS Assay for Lipid Storage Modulators in Drosophila S3 Cells;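 as to cell number change: cells counted by Cell Tracker Red CMTPX staining in the red channel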; as to lipid storage change, negative = inhibition: % is scaled to controls: 0 for no effect and ±100 for the full control effect
Settings: BODIPY lipid droplet fluorescence, 18-24 h, cells fed with added oleic acid; cell number change: measured here: cell count max response; series mostly up to 46.1 µM; lipid storage change, negative = inhibition: at the top concentration
How it was run: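 Laser-scanning cytometry quantifies lipid droplet accumulation (500–530 nm total intensity; droplet/cell object ratio) in oleic acid-fed (400 uM added) Drosophila S3 cells treated with a concentration series. 20 uM Triacsin C defined 100% inhibition.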
Potency is read from the fitted curve at half-maximal effect.

| Structure (SMILES) | outcome | cell number change [%] | Potency | lipid storage change, negative = inhibition |
| --- | --- | --- | --- | --- |
| CCOC(=O)CN1C(=O)SC(Nc2ccc(C)cc2)C1=O (stereo not given) | inactive | 0.723 |  |  |
| Cc1ccccc1OC(C)C(=O)N1CCC(Cc2ccccc2)CC1 (stereo not given) |  | 12.1 |  | -2.98% (inactive) |
| CSCC(=O)N1CCCC(N2CCN(c3cccc(C(F)(F)F)c3)CC2)C1 (stereo not given) |  | 7.35 | 13 µM (active) |  |
| CCCCCC(=O)N1CCN(CCN=CC2=C(O)CC(c3cccs3)CC2=O)CC1 (stereo not given) |  | 0.809 |  | -4.09% (inactive) |
| NC(=O)CSc1nccn1Cc1ccccc1 |  | -3.05 |  | 4.18% (inactive) |
| COCc1nnc(NC(=O)CSc2ccccc2)s1 |  | -1.84 |  | 7.39% (inactive) |
| CCCCn1c(CCNC(=O)c2ccco2)nc2ccccc21 |  | 8.05 |  | -21.9% (inactive) |
| Cc1onc(-c2ccncc2)c1C(=O)O |  | -5.32 | 20.6 µM (active) |  |
| CCCCNC(=O)/C(C#N)=C/c1ccc(C(=O)OC)cc1 |  | -26.3 |  | -11.1% (inactive) |
| COc1ccc(CC2S/C(=N/N=C/c3ccc(O)cc3)NC2=O)cc1 (stereo not given) | inactive | 8.53 |  |  |
| O=C(Nc1ccc(C2CC2(Cl)Cl)cc1)c1cccc([N+](=O)[O-])c1 (stereo not given) |  | -18.3 | 20.6 µM (active) |  |
| CC(=O)c1c(C)[nH]c(C(=O)COC(=O)CN(C)S(=O)(=O)c2ccc(Cl)cc2)c1C |  |  | 5.8 µM (active) |  |
| Cc1ncoc1C(=O)Nc1cccc(Cl)c1C | inactive |  |  |  |
| COc1cc(/C=C2\SC(=S)N(CC(=O)O)C2=O)ccc1OS(=O)(=O)c1ccc(C)cc1 | inactive | -2.94 |  |  |
| Cc1cc(=O)oc2c3c(cc(OCC(=O)N4CCC(C(=O)O)CC4)c12)OC(C)(C)CC3 | inactive | 22.1 |  |  |
| COc1ccc(C)cc1NC(=O)CSc1nc2scc(C)c2c(=O)[nH]1 | inactive | 10.8 |  |  |
| Cc1ccc(S(=O)(=O)NNC2=NS(=O)(=O)c3ccccc32)c(C)c1 |  | -0.377 |  | 6.11% (inactive) |
| CC(=O)Nc1ccc(S(=O)(=O)NC(CC(=O)NC2CCCCC2C)C(C)C)cc1 (stereo not given) | inactive |  |  |  |
| COc1ccc(C)cc1NC(=O)C1CCN(S(=O)(=O)c2cccc3cccnc23)CC1 |  | -24.8 | 10.3 µM (active) |  |
| CCN(c1ccccc1)S(=O)(=O)c1cc([N+](=O)[O-])ccc1N |  | 7.82 |  | 0.407% (inactive) |
| CC(NS(=O)(=O)c1ccc(CCC(=O)NCc2cccnc2)cc1)c1ccccc1 (stereo not given) |  | -3.81 |  | 0.909% (inactive) |
| COc1ccccc1N1CCN(CC(C)N(C(=O)C2CCCCC2)c2ccccn2)CC1 (stereo not given) |  | 9.42 |  | 12.2% (inactive) |

| Structure (SMILES) | outcome | cell number change [%] | Potency | lipid storage change, negative = inhibition |
| --- | --- | --- | --- | --- |
| Cc1ccc(S(=O)(=O)NC(CC(=O)O)c2ccc(F)cc2)cc1 (stereo not given) |  | 2.4 |  | -0.309% (inactive) |
| COc1ccc(CC(=O)OCC(=O)Nc2ccc(C(=O)Nc3ccc(OC)cc3)cc2)cc1 |  | 6.99 |  | 0.407% (inactive) |
| CCOc1ccc(C(C)=O)cc1CN1C(=O)NC2(CCCCCC2)C1=O |  | 3.15 | 0.13 µM (active) |  |
| C=CCn1c(SCC(=O)O)nnc1-c1ccc(C(C)(C)C)cc1 |  | 5.05 |  | -0.438% (inactive) |
| NC(=O)C1CCN(c2ccnc3cc(Cl)ccc23)CC1 |  | -7.1 |  | -18.4% (inactive) |
| CCc1ccc(NC(=O)c2cc(C)nn2-c2ccccc2)cc1 |  | 2.41 |  | 9.85% (inactive) |
| Cc1ccccc1Nc1nccc(N(C)C)c1C#N | inactive | -17.6 |  |  |
| Cc1ccc(C(=O)N2CCC3(CC2)Oc2ccc(F)cc2C(=O)C32CC(c3ccccc3)=NO2)s1 (stereo not given) |  | 11.1 |  | 11.6% (inactive) |
| COc1ccc(C(=O)Nc2ccc(NC(=O)c3cccs3)cn2)cc1 |  | 12.4 | 10.3 µM (active) |  |
| CCOc1ccc(Nc2cc3n(c(=O)n2)CCc2cc(OC)c(OC)cc2-3)cc1 |  | -17.4 |  | -11.1% (inactive) |
| CCCCSc1nnc([C@@H]2CCCN2C(=O)OC(C)(C)C)o1 | inactive | -21.2 |  |  |
| COc1ccccc1-c1nc(S(=O)(=O)c2ccccc2)c(N2CCCCC2)o1 |  | -11.8 | 4.11 µM (active) |  |
| O=C(Nc1cccc(-n2cnnn2)c1)c1ccco1 |  | -16.6 |  | 9.61% (inactive) |
| CC(=O)/C(=N/Nc1ccc(Br)cc1)Sc1cccc2cccnc12 | inactive | -2.71 |  |  |
| COc1ccc(NC(=O)C2CCCN(S(=O)(=O)c3cccnc3)C2)c(OC)c1 (stereo not given) |  | 12.4 |  | -0.456% (inactive) |
| COc1ccc(-c2nnc(-c3ccc(Br)o3)o2)cc1OC |  | 2.37 |  | 21.7% (inactive) |
| CCc1[nH]nc(C(=O)N2CCCC(Nc3cccc(F)c3)C2)c1C (stereo not given) |  | 0.697 |  | 22.4% (inactive) |
| Cc1cccc(-n2ncc3c(=O)[nH]c(SCC(=O)NCCC4=CCCCC4)nc32)c1 |  | -11 |  | -10.6% (inactive) |
| O=C(Cn1nnc2ccccc21)C1CC1 |  | 7.3 |  | 9.19% (inactive) |
| CCOC(=O)N1CCN(S(=O)(=O)c2ccc(Cl)cc2)CC1 | inactive | 24.3 |  |  |
| NS(=O)(=O)c1ccc(CCNC(=O)c2ccc3c(c2)OCCO3)cc1 |  | 12.5 |  | -3.84% (inactive) |
| CCN(CC(=O)Nc1ccc(OC)cc1)C(=O)CCc1nc2ccccc2c(=O)[nH]1 |  | -4.18 |  | 1.47% (inactive) |
